CYP2C19 act: cytochrome P450 2C19 (human) activation. P33261. recombinant CYP2C19, luciferin-H EGE luminescence; hits give high values; 0 = fully inhibited enzyme, 1 = untreated enzyme. 96,000 tested, under 10 active. activation factor at 5 µM. AID 1025;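 active = activation factor of at least 2 at 5 µM in the primary screen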;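 note: 0 = wells with 2.5 mM tranylcypromine and 1 = vehicle-only wells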
CYP2C9 act: CYP2C9 (human) activation; P11712; recombinant CYP2C9, luciferin-H conversion, luminescence; hits give high values; factor 1 = untreated enzyme, 0 = blocked; activation factor at 5 µM; hit rate 1.4% among 96,000; AID 1024;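 active = activation factor of 2 or more for CYP2C9 at a 5 µM dose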;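 note: 0 = sulfaphenazole-blocked wells and 1 = vehicle-only wells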
Target sequence (P11712 whole entry, looked up): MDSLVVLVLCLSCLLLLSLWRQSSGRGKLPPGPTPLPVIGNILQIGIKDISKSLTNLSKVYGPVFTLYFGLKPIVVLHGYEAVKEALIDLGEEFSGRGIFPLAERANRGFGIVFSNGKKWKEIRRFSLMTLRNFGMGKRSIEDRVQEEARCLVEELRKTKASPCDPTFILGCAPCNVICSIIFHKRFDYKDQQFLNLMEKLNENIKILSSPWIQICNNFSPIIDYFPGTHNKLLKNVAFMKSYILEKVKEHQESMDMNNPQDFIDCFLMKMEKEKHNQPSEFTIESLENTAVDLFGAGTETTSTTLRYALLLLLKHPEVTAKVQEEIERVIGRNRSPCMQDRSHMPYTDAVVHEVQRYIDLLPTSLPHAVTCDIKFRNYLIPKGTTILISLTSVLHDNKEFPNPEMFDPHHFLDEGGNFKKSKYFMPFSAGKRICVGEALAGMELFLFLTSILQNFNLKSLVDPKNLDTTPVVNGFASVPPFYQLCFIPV
CYP2C19 inhib: inhibitors of human CYP2C19; P33261; CYP2C19 Supersomes, luciferin-H EGE luminescence, 30 min; inhibition, % at 5 µM; hit rate 21% among 96,000;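 active = CYP2C19 inhibition above a set limit at 5 µM in the primary screen, cut at about 50% in these data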;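 note: plate controls were negative control wells for no effect and 2.5 mM tranylcypromine positive control for full effect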
CYP2C9 inhib: blocks human cytochrome P450 2C9; CYP2C9 Supersomes, luciferin-H conversion, luminescence; P11712; AID 777; inhibition, % at 5 µM; hit rate 20% among 96,000;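 active = blocking of liver enzyme CYP2C9 beyond about 50% at 5 µM, limit read from the data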
Measles CPE: protection of cells from measles virus; AID 841; hit rate 1.5% among 140,000; protection (pct of control), % at 4 µM; Measles virus-infected cells, CPE protection, absorbance; in the data active = protection mostly above about 24%, no sharp cut-off; inactive = mostly below about 26%
The depositor's hits bear a star; . = no result given. Compounds with a hit are over-represented: about 22% of the library has one in this group of screens.

SMILES	CYP2C19 act	CYP2C9 act	CYP2C19 inhib	CYP2C9 inhib	Measles CPE
COc1ccc2c(c1)c1nc3ccccc3nc1n2CCn1c(=O)oc2ccccc21	0.7	0.8	34	23	8
CCOC(=O)CN1C(c2ccccc2O)Nc2ccc(Br)cc2C1c1ccccc1 (configuration not stated)	.	.	.	.	16
O=C(NCCCCc1ccccc1)c1ccc(Br)o1	.	.	.	.	8
COc1ccc(/C=N/NC(=O)c2nc(Cl)c(Cl)c(N)c2Cl)cc1COc1ccccc1F	0.4	0.1	62*	87*	2
COC(=O)C(Cc1ccc(O)cc1)NC(=O)C(C)Oc1ccccc1 (configuration not stated)	0.1	0.4	94*	58*	3
CCn1c(SCC(=O)Nc2nc(C)cs2)nnc1-c1ccoc1C	0.2	0.7	75*	31	10
O=C(NC(=O)N1CCN(c2ccccc2)CC1)c1ccc(Cl)cc1	.	.	.	.	9
CCOC(=O)C(C)Sc1nc2ccccc2c(=O)n1CC (configuration not stated)	0.2	0.4	77*	63*	7
O=C(O)c1cc2c(s1)CCCC2	1.2	1.1	-22	-12	16
Cc1ccc(C(=O)N2CCN(c3cccc(Cl)c3)CC2)cc1C	0.3	1.3	71*	-32	8
COC(=O)c1sc2cc(C(F)(F)F)cnc2c1-c1ccccc1	0.7	0.4	27	59*	8
CC(C)NC(=O)Cn1nnc(-c2ccc(Cl)cc2)n1	0.8	1	25	3	6
COc1cccc(S(=O)(=O)N2CCN(c3ccccc3F)CC2)c1	0.3	0.3	74*	67*	34*
COC(=O)C1CCN(C(=O)c2ccc(SC)cc2OC)CC1	0	0.9	99*	12	2
CC1=C(C)CC(C(=O)c2ccccc2)C(C(=O)O)C1 (configuration not stated)	1.1	1.1	-12	-10	48*
Cc1cc(C)c(S(=O)(=O)Nc2ccc[nH]c2=O)c(C)c1	0.2	4*	85*	-304	22
CCN(CC)S(=O)(=O)c1cccc(-c2nnc(SC(C)C(N)=O)n2CCc2ccccc2)c1 (configuration not stated)	0.5	0.4	46	56*	5
Cc1cc(-c2ccc(Cl)s2)n[nH]1	0.7	0.8	27	21	11
CC(C)NS(=O)(=O)c1cc(C(=O)O)ccc1Cl	.	.	.	.	3
CCn1c(SCC(=O)N2CCN(c3ccccc3)CC2)nnc1-c1c[nH]c2ccccc12	0.4	1.1	64*	-11	7
CCOC(=O)/C=C/S(=O)(=O)c1ccc(NC(C)=O)cc1	0.9	0.7	9	26	0
COC(=O)CSc1nnc(-c2ccc(S(=O)(=O)NCc3ccccc3Cl)cc2)o1	1	0.7	4	34	15
C=CCn1c(CCC(=O)Nc2ccc(C)c(Cl)c2)nnc1SCC(=O)Nc1ccccc1C	0.7	0.4	30	64*	7
COc1ccccc1N1CCN(C(=O)c2cc(-c3cccs3)on2)CC1	.	.	.	.	26
Cc1nn(C)c(C)c1S(=O)(=O)N1CCCC(C(=O)NCCc2ccc(Cl)cc2)C1 (configuration not stated)	0.9	1.1	7	-13	23
SMILES	CYP2C19 act	CYP2C9 act	CYP2C19 inhib	CYP2C9 inhib	Measles CPE
CCOC(=O)c1cc2sccc2n1CC(=O)N1CCCC1	0.6	0.8	44	24	11
CC(=O)c1cccc(-n2nnnc2SCC(=O)Nc2ccccc2N2CCCCC2)c1	0	0.1	96*	87*	32
O=C(Cc1ccccc1)NNC(=S)Nc1ccc(Cl)cc1	.	.	.	.	19*
O=C(Nc1cccnc1)C1OCCc2ccccc21 (configuration not stated)	0.9	1.1	6	-12	20
CCc1c(C#N)c(SCCC(=O)Nc2ccc(C)cc2)nc2c1C(=O)CC(C)(C)C2	0	0	96*	95*	5
COc1ccc(C2c3c(oc4ccc(C)cc4c3=O)C(=O)N2c2cc(C)ccn2)cc1OC (configuration not stated)	0.9	0.4	8	64*	9
O=c1c(-c2ccnn2-c2ccccc2F)cnc2n1CCS2	0.4	0.9	58*	12	23
COc1cccc(NC(=O)CNC(=O)c2ccc(F)cc2)c1	0.5	0.6	53*	42	7
COC(=O)N/N=C/c1ccc(-c2cc(Cl)ccc2Cl)o1	.	.	.	.	2
Cc1cc2oc(=O)cc(CN3CCN(C/C=C/c4ccccc4)CC3)c2cc1O	0.5	0.2	45	84*	2
Cc1ccc(-c2noc(CN(C(=O)CCCCCN3C(=O)c4ccccc4C3=O)C(C)C)n2)cc1	0	0.1	96*	91*	19
COc1ccc(OC)c(-n2nnnc2SCC(=O)Nc2ccc3c(c2)OCCO3)c1	0.7	0.6	33	42	2
COc1ccccc1NC(=O)COc1ccc(/C=N/NC(=O)CSCc2ccc(Cl)cc2)cc1	0.4	0.3	63*	66*	5
CN1CCN(C(=O)/C=C\C(=O)O)CC1	.	.	.	.	4
Cc1cccc(NC(=O)c2ccc(C3SCC(=O)N3CCc3ccccc3)cc2)c1C (configuration not stated)	0.2	0.1	82*	89*	7
CCCC/C(O)=C1\C(=O)CC(C)(C)CC1=Nc1ccccc1OC	0.1	0.1	93*	90*	4
C=CCN1C(=O)C(O)(CC(=O)c2ccc(N)cc2)c2ccccc21 (configuration not stated)	0.4	1.1	60*	-11	3
O=C(NCc1cccs1)C1CCCN(S(=O)(=O)c2cnc[nH]2)C1 (configuration not stated)	0.2	0.5	84*	47	10
COC(=O)c1[nH]c2cc(OC)ccc2c1NC(=O)CCN1CCN(c2ccccc2)CC1	1.1	0.3	-12	67*	22
CCOc1ccccc1N1CCN(Cc2ccc(OC)c(OC)c2)CC1	0.9	1.2	8	-19	26
Cc1ccc(C)c(OCCn2cc(/C=C(\C#N)C(=O)NCc3cccs3)c3ccccc32)c1	0.9	0.2	13	78*	2
O=c1cc(O)nc(SCc2ccc(Cl)cc2)[nH]1	0.9	0.8	6	19	18
O=C(CN1CCN(C2CCCCC2)CC1)c1ccc2cc[nH]c2c1	0.9	0.9	7	14	4
O=C(NCCN1CCN(c2ccccc2F)CC1)c1cccn2c(=O)c3ccccc3nc12	0.4	0.4	60*	57*	1

Assay outcomes as filed in PubChem BioAssay.
